Bioassay records from PubChem.
Compounds with a hit are over-represented: about 2.9% of the library has one in this group of screens.
GPR32 ag – agonists of human resolvin D1 receptor DRV1 (GPR32) | O75388 | CHO-K1 GPR32 beta-arrestin PathHunter luminescence, 90 min; zero percent set by DMSO-only wells | activation, % at 76.9 µM | 2.5% of 48,000 active | AID 1346428;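 active = activation of at least 60% and not above a set upper limit, about 1 call in 100 departs from these limits; inconclusive = activation of 40% to 60%, or above that upper limit; inactive = activation under 40%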; also: 0% is about no effect
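Step 1: seed CHO-K1 GPR32 beta-arrestin cells, 2,500/well, overnight at 37 °C. Step 2: add compounds, 90 min at 37 °C. Step 3: detection reagent, 1 h ambient, then luminescence.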
FH mod – Identification of activators of human fumarate hydratase by quantitative high-throughput screening. Potency, µM (doses to about 79.9 µM), without a hit: at the top dose activity change, negative = inhibition, usual class: inhibitors. FH coupled MDH/diaphorase resazurin fluorescence, 15 min. 0.22% of 54,000 active; also: potency is read from the fitted curve at half-maximal effect; % is scaled to controls: 0 for no effect and ±100 for the full control effect; the screen sought activators but most active calls are inhibition curves; nearly all actives have a fitted effect of over 45% in size
Target sequence (P07954 whole entry, looked up): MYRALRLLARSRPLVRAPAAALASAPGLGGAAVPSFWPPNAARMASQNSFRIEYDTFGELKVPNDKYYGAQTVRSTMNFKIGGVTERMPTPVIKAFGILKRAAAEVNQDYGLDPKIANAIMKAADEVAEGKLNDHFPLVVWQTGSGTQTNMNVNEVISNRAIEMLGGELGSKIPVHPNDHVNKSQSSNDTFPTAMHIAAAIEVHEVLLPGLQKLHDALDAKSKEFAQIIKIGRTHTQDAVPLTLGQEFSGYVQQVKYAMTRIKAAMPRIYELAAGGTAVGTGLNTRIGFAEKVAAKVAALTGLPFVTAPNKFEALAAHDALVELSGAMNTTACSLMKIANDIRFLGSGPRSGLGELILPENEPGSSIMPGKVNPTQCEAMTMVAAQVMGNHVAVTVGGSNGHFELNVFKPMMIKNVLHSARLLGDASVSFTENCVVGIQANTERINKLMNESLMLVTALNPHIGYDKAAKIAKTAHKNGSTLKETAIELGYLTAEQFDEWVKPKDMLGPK
GALC G270D up – enhancers of human galactocerebrosidase G270D mutant activity in cells; P54803; Potency, µM (doses to about 57.5 µM), actives largely listed as activators; 145M-Twi-hGALC-G270D cells, HMU-beta-Gal fluorescence, 48 h; 0.1% of 45,000 active; also: potency is read from the fitted curve at half-maximal effect; 0% is about no effect; nearly all actives have a fitted effect of over 65% in size
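qHTS, 1536-well; 145M-Twi-hGALC-G270D cells (WT line also made) in DMEM/F12 + 10% FBS; compound incubation on live cells; HMU-β-gal 0.1 mM final, pH 5.2, NaTC; carbonate stop; fluorescence increase = enhanced residual activity.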
OvCa metastasis – blocks SKOV3ip1 adhesion and invasion in omental model; Potency, µM (highest dose often 45.8 µM), for the others: top-dose activity change, negative = inhibition, hits mostly inhibitors; 0.1% of 46,000 active; SKOV3ip1-GFP adhesion/invasion on 3D omental model, fluorescence;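 also: potency is read from the fitted curve at half-maximal effect; plate controls were DMSO wells for no effect and tomatine positive control wells for full effect; nearly all actives have a fitted effect of over 65% in size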
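Primary human omental fibroblast/mesothelial 3D culture pre-formed 48 h. SKOV3ip1-GFP cells added with compounds (0.36-46 umol/L), incubated 2 h RT/16 h 37 C, fixed; GFP cells quantified at 488/509 nm.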
The depositor's hits bear a star; i = inactive; ? = inconclusive; / = no result shown; ! = not active in a repeat; [ ] = dose if it differs, or a comment. Unless noted, calls follow the shape of the dose curve; as a rule, active = well fitted curve in the direction sought with a large enough effect; inconclusive = small, poorly fitted or top-dose-only effect, or another doubt; inactive = no such curve, though single readings can be large; an effect the other way counts as inactive or inconclusive.

SMILES	GPR32 ag	FH mod	GALC G270D up	OvCa metastasis
CC(C#N)C(C)O[C@@H]1O[C@H](CO)[C@@H](O)[C@H](O)[C@H]1O (some centres not stated)	/	1%	/	/
CCc1ccccc1Nc1ncnc2c1cnn2-c1ccc(Cl)cc1	73*	-11%	i	-1%
CNCc1ccc(-c2cc(-c3nc(-c4ccc(S(=O)(=O)C(C)C)cc4)cnc3N)on2)cc1	/	3%	/	/
CN1CC2CN(c3ccc4oc5ccccc5c(=O)c4c3)CC2C1 (configuration not stated)	/	1%[53.3 µM]	/	/
COc1cc2nc(N3CCCC3)nc(NCCCCCN3CCCC3)c2cc1OC	/	5%	/	/
C=CCc1ccccc1OCCSc1nc(-c2cccs2)nc2cc(=O)[nH]n12	86*	/	/	i
C[n+]1cc2c3c(ccc2c2ccc4cc5c(cc4c21)OCO5)OCO3	?	16µM*!	i	/
Cc1cccc(C)c1NC(=O)C1CCN(S(=O)(=O)c2cccc3nsnc23)CC1	-2	1%	i	i
CC(CO)C1CCC2(C)CC3C(CO)CC(O)C3C(C)(O)C/C=C/12 (configuration not stated)	/	6%[53.3 µM]	/	/
CC(=O)OC1CC(C)(C(=O)O)CC2C3=CC(=O)C4C5(C)CCC(OC6OC(C(=O)O)C(O)C(O)C6OC6OC(C(=O)O)C(O)C(O)C6O)C(C)(C)C5CCC4(C)C3(C)CCC12C (configuration not stated)	/	1%[20.6 µM]	/	/
CCC(O)C(C)C1CCC(C(C)C(=O)O)O1 (configuration not stated)	/	1%	/	/
CCN(CC)S(=O)(=O)c1ccc2c(c1)N(CC(=O)N1CCN(c3cc(Cl)ccc3C)CC1)C(=O)CO2	-8	1%	i	-1%
Cc1ccc(-n2ccnc(NCCc3ccc(S(N)(=O)=O)cc3)c2=O)c(C)c1	81*	3%	i	i
Cc1c(-c2cccc(NC(=O)c3ccc(F)c(F)c3)c2)nc2ncccn12	64*	-7%	i	-4%
COc1ccc2c(CNCCc3ccco3)c(C(=O)O)n(Cc3ccccc3)c2c1	-7	-33%	i	2%
COc1ccc(Cl)cc1NC(=O)c1sc2nc(-c3ccc(OC)c(OC)c3)ccc2c1N	9	-3%	11µM*	7%
C/C=C/C=C/C(O)=C1\C(O)=C(C)C(=O)[C@@]2(C)OC(=O)[C@@](C)(NC(=O)/C=C/C(=O)O)[C@@H]12	/	-2%[53.3 µM]	/	/
COc1c(Cl)cc(C(=O)Nc2cccc(-c3nc4ccccc4[nH]3)c2)cc1Cl	106*	-12%	i	?
O=C(O)CN(CCOCCOCCN(CC(=O)O)CC(=O)O)CC(=O)O	1	-2%[53.3 µM]	i[0.46 µM]	/
O=C(CN1C(=O)C2(CCCC2)NCC1c1cc(F)cc(F)c1)Nc1ccc2c(c1)CC1(C2)C(=O)Nc2ncccc21 (configuration not stated)	/	-2%	/	/
CCOC(=O)C(Cc1ccccc1)NC(=O)Cn1nnc(-c2ccc(C)cc2)n1 (configuration not stated)	62*	-8%	i	3%
CSc1nn(Cc2cccc(Cl)c2)c(N(C(C)=O)C(C)=O)c1S(=O)(=O)c1ccccc1	76*	-20%	i	10%
O=C(CSc1ncc(S(=O)(=O)c2ccc(Cl)cc2)c(=O)[nH]1)Nc1cccc(C(F)(F)F)c1	113*	-27%	i	-6%
CC(C)CN(CC(C)C)S(=O)(=O)c1ccc(C(=O)Nc2sc3c(c2C(N)=O)CC(C)(C)NC3(C)C)cc1	-13	3%	i	-3%
COc1cc2[nH]c(=O)n(CCCCCC(=O)N3CCN(c4cccc(C(F)(F)F)c4)CC3)c(=O)c2cc1OC	63*	?	i	-8%
SMILES	GPR32 ag	FH mod	GALC G270D up	OvCa metastasis
Cc1ccc(-c2nc3ccccc3[nH]2)cc1NC(=O)COc1ccccc1[N+](=O)[O-]	79*	6%	i	?
Cc1ccc(NS(=O)(=O)c2ccc3c(c2)NC(=O)CCS3)c(Br)c1	120*	-11%	i	i
NC(=O)CSc1nc2ccc(NC(=O)COc3ccccc3)cc2s1	70*	-5%	i	-7%
COc1ccccc1NC(=O)COc1ccc(-c2nn(C)c(=O)c3ccccc23)cc1	95*	-14%	i	i
Cc1cc(NC(=O)C2CCN(S(=O)(=O)c3ccc(Br)s3)CC2)ccc1Br	76*	-6%	i	i
O=C(NCc1ccccc1)c1nc(S(=O)(=O)Cc2ccccc2)ncc1Cl	-21	-9%	i	?
Cc1ccc(CSc2nc3ccc(NC(=O)CC(C)C)cc3s2)cc1	33	1%	i	i
CCNC(=O)N1CCN(CCCC(c2ccc(F)cc2)c2ccc(F)cc2)CC1	112*!	-30%[53.3 µM]	i	/
CCOCCn1ccc2c(OCC(=O)Nc3cccc(F)c3)cccc2c1=O	77*	-7%	i	5%
CCC(C)S(=O)(=O)c1oc(-c2ccc(F)cc2)nc1S(=O)(=O)c1ccc(F)cc1 (configuration not stated)	13	-4%	i	3.5µM*
CCCCCn1c(=O)[nH]c2cc(C(=O)N3CCN(c4cccc(C(F)(F)F)c4)CC3)ccc2c1=O	61*	-4%	i	-16%
CCOc1ccccc1NC(=O)c1nc(S(=O)(=O)Cc2cccc(C)c2)ncc1Cl	?	-3%	i	i
COc1ccc2[nH]cc(CCNC(=O)Nc3cccc(F)c3)c2c1	93*	-13%	i	3%
CSc1ccc(CCNC(=O)Cn2ncc3c(=O)oc4ccc(C)cc4c32)cc1	4	-1%	i	-4%
Cc1ccc(Cn2c(CO)cnc2SCC(=O)NCc2ccccc2Cl)cc1	3	/	/	-7%
CC(=O)c1ccc(N2CCN(C(=O)C3CCN(S(=O)(=O)c4ccc(Br)s4)CC3)CC2)cc1	87*	-24%	i	-5%
C=CC(=O)N1CCN(C(=O)c2cc(-c3cc(Cl)ccc3Cl)c(Cl)cc2OC)CC1	/	-5%	/	/
COC(=O)C1C(CC(C)=O)C=CC(O)C12Oc1cc(C)cc(O)c1C2=O (configuration not stated)	/	0%[53.3 µM]	/	/
COc1ccc2nc3sc(C(=O)NCCc4ccc(Cl)cc4)cc3cc2c1	-1	0%	i	17%
CCC(C)SSc1ncc[nH]1 (configuration not stated)	/	7%[53.3 µM]	/	?
O=C(COc1ccc(F)cc1)Nc1ccc2nc(SCCOc3ccccc3)sc2c1	26	-8%	i	i
COc1ccccc1/C=C/c1nc(C#N)c(N2CCN(C)CC2)o1	-8	-18%	28µM*	1%
COc1ccc(C(=O)C2CCN(CC(=O)N(Cc3nc4c(c(=O)[nH]3)COCC4)CC3CC3)CC2)cc1	/	-3%	/	/
COc1cccc(CNCCSc2nnnn2C)c1OCc1ccc(Cl)cc1Cl	?	?	i	?
Cc1cccc(N2CCN(C(=O)CCNS(=O)(=O)c3ccc4c(c3)CCN4C(=O)C3CC3)CC2)c1C	44	-6%	i	13%
